Data published in PubChem BioAssay (NCI).
This is part of a sample that, as a whole, favours compounds with a hit. Of some 79,000 tested, about 15% had one in any assay. Calls of active or inactive are those of the source. No stated cut-off is given here; in the data, active means growth inhibition above about 70%; inactive means the rest.

Experiment: NCI Yeast Anticancer Drug Screen. Data for the mec2-1 strain (AID 157)
Settings: S. cerevisiae mec2-1 strain, at 3.7 µM, hits give high values
Method in brief: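 Mutant yeast (mec2-1) grown with compound; growth inhibition relative to vehicle control reported.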

| SMILES | growth inhibition |
| --- | --- |
| CCC/C(Cl)=N\OC(=O)Nc1cccc(C(F)(F)F)c1 | 18% (inactive) |
| [O-][n+]1c2ccc(O)cc2nc2ccc(Cl)cc21 | 9% (inactive) |
| Clc1ccccc1C1OC1c1ccccc1Cl (stereo not given) | -86% (inactive) |
| c1ccc2c(c1)c1ncccc1c1nccnc21 | 0% (inactive) |
| CC(=O)Nc1ccc2c(c1)C(=Nc1ccc(C(=O)O)cc1)c1ccccc1-2 | 4% (inactive) |
| COc1ccc(OC)c2cc3ccccc3cc12 | -11% (inactive) |
| COc1cc(C2c3cc4c(cc3OC(NNc3ccccc3)C2C)OCO4)cc(OC)c1OC (stereo not given) | 5% (inactive) |
| O=C1c2cc([N+](=O)[O-])ccc2-c2cccc(F)c21 | 3% (inactive) |
| CCCCCCCCCCCC(=O)N(C)C | -24% (inactive) |
| CCCCCCCCCCCC1=C(O)C(=O)C=C(O)C1=O | -4% (inactive) |
| Cc1ccc(CSC(N)=Nc2ccccc2)cc1C | 10% (inactive) |
| CCCCCCCCCCC1CCC(=O)O1 (stereo not given) | -2% (inactive) |
| O=[N+]([O-])c1cc(CCl)ccc1CCl | 6% (inactive) |
| Nc1ccc2c(c1)C(=O)c1cccc(N)c1C2=O | 16% (inactive) |
| CCCCCCCCCCNC(=O)OCC | -5% (inactive) |
| CC1=C(C)Cc2c(O)ccc(O)c2C1 | -3% (inactive) |
| COc1ccc2c(c1)C(=O)c1ccccc1C2 | 5% (inactive) |
| CCC(=O)OCCn1c2nc(=O)[nH]c(=O)c-2nc2cc(C)c(C)cc21 | -3% (inactive) |
| O=C(OCCN1CCCCCC1)C(c1ccsc1)C1CCCCC1 (stereo not given) | 10% (inactive) |
| Oc1c(Br)cc(Br)cc1C1CCCCC1 | -3% (inactive) |
